Source: PubChem BioAssay (NCATS)
Results filed as inconclusive are left out. Activity calls are given as the source filed them. Calls come from the whole dose curve; as a rule, active = well fitted curve in the direction sought with a large enough effect; inconclusive = small, poorly fitted or top-dose-only effect, or another doubt; inactive = no such curve, though single readings can be large; an effect the other way counts as inactive or inconclusive.

Tests used:
[1] = Quantitative High-Throughput drug screen in 47 multiple myeloma cell lines against the NCATS MIPE library collection: JIM3_ECACC cell viability assay (AID 1918963; note: nearly all actives have a fitted effect of over 35% in size)
In short: (§1)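 Myeloma cell lines, 500 cells per well, exposed to MIPE 4.0 library compounds for 48 h at 37C, 5% CO2. Viability from ATP by CellTiter-Glo luminescence; normalised to DMSO (100%) and media-only (0%) wells.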

[2] = Quantitative High-Throughput drug screen in 47 multiple myeloma cell lines against the NCATS MIPE library collection: INA6_PLB cell viability assay (AID 1918965; note: nearly all actives have a fitted effect of over 55% in size)
In short: as §1

[3] = Quantitative High-Throughput drug screen in 47 multiple myeloma cell lines against the NCATS MIPE library collection: JJN3_DSMZ cell viability assay (AID 1918966; note: nearly all actives have a fitted effect of over 50% in size)
In short: (§2)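 Approved and investigational drugs from MIPE 4.0 were added by pin tool to 500 cells per well. After 48 hours at 37C, ATP-based CellTiter-Glo luminescence indicated remaining viability.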

[4] = Quantitative High-Throughput drug screen in 47 multiple myeloma cell lines against the NCATS MIPE library collection: Karpas25_ECACC cell viability assay (AID 1918968; note: nearly all actives have a fitted effect of over 35% in size)
In short: as §2

[5] = Quantitative High-Throughput drug screen in 47 multiple myeloma cell lines against the NCATS MIPE library collection: KMS27_JCRB cell viability assay (AID 1918970); note: nearly all actives have a fitted effect of over 30% in size
In short: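 Luminescent ATP read-out (CellTiter-Glo, 5 min at room temperature) after 48 h compound exposure of 500 KMS27_JCRB cells per well; DMSO wells define full viability and media-only wells zero.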

[6] = Quantitative High-Throughput drug screen in 47 multiple myeloma cell lines against the NCATS MIPE library collection: KMS12BM_JCRB cell viability assay (AID 1918971); note: nearly all actives have a fitted effect of over 35% in size
In short: (§3)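 CellTiter-Glo luminescence (ATP) after 48 h compound exposure, 37C/5% CO2; 500 cells/well; MIPE 4.0 approved/investigational drugs pinned in; DMSO = 100%, media only = 0% viability.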

[7] = Quantitative High-Throughput drug screen in 47 multiple myeloma cell lines against the NCATS MIPE library collection: KMS12PE_JCRB cell viability assay (AID 1918972); note: nearly all actives have a fitted effect of over 30% in size
In short: as §1

[8] = Quantitative High-Throughput drug screen in 47 multiple myeloma cell lines against the NCATS MIPE library collection: KMS20_JCRB cell viability assay (AID 1918973); note: nearly all actives have a fitted effect of over 45% in size
In short: as §2

[9] = Quantitative High-Throughput drug screen in 47 multiple myeloma cell lines against the NCATS MIPE library collection: KMS26_JCRB cell viability assay (AID 1918975); note: nearly all actives have a fitted effect of over 45% in size
In short: as §3

[10] = Quantitative High-Throughput drug screen in 47 multiple myeloma cell lines against the NCATS MIPE library collection: MMM1_PLB cell viability assay (AID 1918976); note: nearly all actives have a fitted effect of over 35% in size
In short: (§4)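 500 cells/well per myeloma line exposed to pinned MIPE 4.0 compounds for 48 h at 37 °C, 5% CO2. Viability read as ATP by CellTiter-Glo luminescence, normalised to DMSO-only (100%) and media-only (0%) wells.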

[11] = Quantitative High-Throughput drug screen in 47 multiple myeloma cell lines against the NCATS MIPE library collection: MOLP8_DSMZ cell viability assay (AID 1918977); note: nearly all actives have a fitted effect of over 45% in size
In short: as §4

[12] = Quantitative High-Throughput drug screen in 47 multiple myeloma cell lines against the NCATS MIPE library collection: NCIH929_DSMZ cell viability assay (AID 1918978); note: nearly all actives have a fitted effect of over 35% in size
In short: as §4

[13] = Quantitative High-Throughput drug screen in 47 multiple myeloma cell lines against the NCATS MIPE library collection: OCIMY1_PLB cell viability assay (AID 1918979); note: nearly all actives have a fitted effect of over 35% in size
In short: as §4

[14] = Quantitative High-Throughput drug screen in 47 multiple myeloma cell lines against the NCATS MIPE library collection: MM1S_ATCC cell viability assay (AID 1918980); note: nearly all actives have a fitted effect of over 45% in size
In short: as §4

[15] = Quantitative High-Throughput drug screen in 47 multiple myeloma cell lines against the NCATS MIPE library collection: MM1R_ATCC cell viability assay (AID 1918981); note: nearly all actives have a fitted effect of over 35% in size
In short: as §4

[16] = Quantitative High-Throughput drug screen in 47 multiple myeloma cell lines against the NCATS MIPE library collection: JIM1_ECACC cell viability assay (AID 1918964)
In short: as §2

[17] = Quantitative High-Throughput drug screen in 47 multiple myeloma cell lines against the NCATS MIPE library collection: H1112_PLB cell viability assay (AID 1918967; note: nearly all actives have a fitted effect of over 30% in size)
In short: as §2

[18] = Quantitative High-Throughput drug screen in 47 multiple myeloma cell lines against the NCATS MIPE library collection: LP1_DSMZ cell viability assay (AID 1918982); note: nearly all actives have a fitted effect of over 35% in size
In short: as §4

[19] = Quantitative High-Throughput drug screen in 47 multiple myeloma cell lines against the NCATS MIPE library collection: KMS21BM_JCRB cell viability assay (AID 1918974); settings: ATP luminescence, 48 h; viability: at 45.8 µM (top of the series) unless noted
In short: as §2
Potency is the fitted concentration of half-maximal effect.

Cc1cc(N2CCOCC2)cc2[nH]c(-c3c(NC[C@@H](O)c4cccc(Cl)c4)cc[nH]c3=O)nc12
Potency [1]: 0.132 µM (active)
Potency [2]: 0.296 µM (active)
Potency [3]: 1.48 µM (active)
Potency [4]: 0.0833 µM (active)
Potency [5]: 0.332 µM (active)
Potency [6]: 16.6 µM (active)
Potency [7]: 7.43 µM (active)
Potency [8]: 0.0935 µM (active)
Potency [9]: 0.526 µM (active)
Potency [10]: 0.166 µM (active)
Potency [11]: 11.8 µM (active)
Potency [12]: 0.0526 µM (active)
Potency [13]: 0.296 µM (active)
Potency [14]: 0.187 µM (active)
Potency [15]: 0.187 µM (active)

O=C(O)c1ccc2cc(-c3ccc(O)c(C45CC6CC(CC(C6)C4)C5)c3)ccc2c1
Potency [1]: 3.72 µM (active)
Potency [16]: 0.332 µM (active)
Potency [17]: 0.418 µM (active)
Potency [4]: 1.48 µM (active)
Potency [5]: 0.187 µM (active)
Potency [6]: 4.69 µM (active)
Potency [7]: 0.526 µM (active)
Potency [10]: 18.7 µM (active)
Potency [11]: 1.32 µM (active)
Potency [13]: 16.6 µM (active)
Potency [14]: 1.32 µM (active)
Potency [18]: 20.9 µM (active)

O=C(O)[C@H](Cc1c[nH]c2ccccc12)N1C(=O)c2ccccc2C1=O
Potency [1]: inactive
Potency [16]: inactive
Potency [4]: inactive
Potency [7]: inactive
Potency [8]: inactive
Potency [19]: inactive
Potency [9]: inactive
Potency [11]: inactive
Potency [12]: 54 µM (active)
Potency [13]: inactive
Potency [14]: 42.9 µM (active)
Potency [18]: inactive

CN(C1CCc2c(c3ccccc3n2CC(=O)O)C1)S(=O)(=O)c1ccc(F)cc1 (stereo unspecified)
Potency [1]: inactive
Potency [2]: inactive
Potency [17]: inactive
Potency [4]: 2.09 µM (active)
Potency [5]: 1.18 µM (active)
Potency [7]: 5.26 µM (active)
Potency [19]: 0.418 µM (active)
Potency [9]: inactive
Potency [11]: inactive
Potency [12]: inactive
Potency [13]: inactive
Potency [14]: 1.48 µM (active)

CCCNC(=O)Nc1ccc(Oc2ncnc3cc(OC)c(OC)cc23)cc1Cl
Potency [1]: inactive
Potency [16]: inactive
Potency [3]: inactive
Potency [17]: inactive
Potency [4]: inactive
Potency [5]: inactive
Potency [6]: 18.7 µM (active)
Potency [7]: inactive
Potency [10]: 1.66 µM (active)
Potency [11]: inactive
Potency [12]: inactive
Potency [13]: inactive
Potency [14]: 20.9 µM (active)
Potency [15]: inactive
Potency [18]: inactive

CCC(=C(c1ccccc1)c1ccc(OCCN(C)C)cc1)c1ccccc1
Potency [1]: 23.5 µM (active)
Potency [2]: 16.6 µM (active)
Potency [4]: 18.7 µM (active)
Potency [5]: 20.9 µM (active)
Potency [6]: 26.4 µM (active)
Potency [7]: 13.2 µM (active)
Potency [19]: 18.7 µM (active)
Potency [9]: 20.9 µM (active)
Potency [10]: 23.5 µM (active)
Potency [12]: 20.9 µM (active)
Potency [13]: inactive
Potency [14]: 29.6 µM (active)
Potency [15]: 23.5 µM (active)

O=C(O)CO.[NH2-].[NH2-].[Pt+2]
Potency [1]: inactive
Potency [16]: inactive
Potency [3]: inactive
Potency [4]: inactive
Potency [7]: inactive
Potency [9]: inactive
Potency [13]: inactive
Potency [18]: inactive

Nc1ccc(C(=O)c2cc3c(ccc4ccccc43)[nH]2)cc1
Potency [1]: 2.64 µM (active)
Potency [2]: 2.64 µM (active)
Potency [3]: 7.43 µM (active)
Potency [4]: 3.72 µM (active)
Potency [6]: 2.64 µM (active)
Potency [9]: 16.6 µM (active)
Potency [10]: 6.62 µM (active)
Potency [12]: 18.7 µM (active)
Potency [18]: 5.26 µM (active)

C[C@@H]1CN(CC(=O)Nc2ccc3c(c2)Cc2cccc(-c4cc(=O)cc(N5CCOCC5)o4)c2S3)C[C@H](C)O1
Potency [1]: 13.2 µM (active)
Potency [2]: 11.8 µM (active)
Potency [3]: 13.2 µM (active)
Potency [4]: 4.18 µM (active)
Potency [5]: 18.7 µM (active)
Potency [6]: 20.9 µM (active)
Potency [7]: 13.2 µM (active)
Potency [9]: 20.9 µM (active)
Potency [12]: 5.9 µM (active)
Potency [14]: 18.7 µM (active)
Potency [15]: 16.6 µM (active)

CC(C)Nc1cc(C(F)(F)F)cc2nc(NC(=O)c3cccnc3)nn12
Potency [1]: inactive
Potency [16]: inactive
Potency [17]: inactive
Potency [4]: inactive
Potency [5]: inactive
Potency [7]: inactive
Potency [10]: 1.87 µM (active)
Potency [11]: inactive
Potency [12]: inactive
Potency [13]: inactive
Potency [15]: inactive
Potency [18]: inactive

CC1(C)CC(=O)c2c(C(F)(F)F)nn(-c3ccc(C(N)=O)c(NC4CCC(OC(=O)CN)CC4)c3)c2C1 (stereo unspecified)
Potency [1]: 0.148 µM (active)
Potency [16]: 0.132 µM (active)
Potency [2]: 0.118 µM (active)
Potency [3]: 0.132 µM (active)
Potency [4]: 0.187 µM (active)
Potency [5]: 0.0743 µM (active)
Potency [6]: 0.187 µM (active)
Potency [7]: 0.132 µM (active)
Potency [8]: 0.148 µM (active)
Potency [9]: 0.187 µM (active)
Potency [10]: 0.418 µM (active)
Potency [11]: 0.148 µM (active)
Potency [12]: 0.148 µM (active)
Potency [13]: 0.469 µM (active)
Potency [14]: 0.209 µM (active)

CCCCCN(CCC12CC3CC(CC(C3)C1)C2)C(=O)NCCCc1ccncc1
Potency [1]: 20.9 µM (active)
Potency [2]: 16.6 µM (active)
Potency [17]: 18.7 µM (active)
Potency [5]: 4.18 µM (active)
Potency [6]: 26.4 µM (active)
Potency [7]: 4.69 µM (active)
Potency [8]: 18.7 µM (active)
Potency [9]: 20.9 µM (active)
Potency [10]: 20.9 µM (active)
Potency [11]: 20.9 µM (active)
Potency [12]: 18.7 µM (active)
Potency [13]: inactive
Potency [14]: 18.7 µM (active)
Potency [15]: 23.5 µM (active)

Cc1ccc(CN2CCNCC2)cc1NC(=O)CNc1ccc(F)c(F)c1
Potency [1]: inactive
Potency [16]: inactive
Potency [3]: inactive
Potency [17]: inactive
Potency [4]: 5.9 µM (active)
Potency [5]: inactive
Potency [7]: inactive
Potency [8]: inactive
Potency [10]: 16.6 µM (active)
Potency [12]: inactive
Potency [13]: inactive
Potency [14]: 2.64 µM (active)
Potency [15]: 26.4 µM (active)
